# According to PubChem BioAssay (Tox21):
# Where “and” joins values, the source holds several entries; their conditions need not be identical. Identical values can stand only once. Unmarked numbers belong to inactive results. Records with an inconclusive call do not appear. Entries that show only a call come without a potency. Calls of active or inactive are those of the source. Unless noted, the call rests on the fitted dose curve; in most records, active means well fitted curve in the direction sought with a large enough effect in the repeat runs; inconclusive means weak or mixed curves; inactive means no such curve, though single readings can be large; an effect the other way counts as inactive or inconclusive.
# Tests used:
# [1] = qHTS assay to identify small molecule agonists of H2AX (AID 1224845; active means well fitted activation curve with a large enough effect in the signal ratio in the repeat runs, not every such curve was filed as active; the % refers to the signal ratio; further: potency means the concentration at half of the fitted maximal effect)
# How it was run: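 Phospho-H2AX Ser139 measured by HTRF (ex 320 nm; em 665 and 620 nm) after 24 hr antibody incubation. Compounds, 15 concentrations, 0.76% DMSO, were applied to CHO-K1 cells for 3hr at 37C before lysis.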
# [2] = qHTS assay to identify small molecule agonists of the hypoxia (HIF-1) signaling pathway (AID 1224846; active means well fitted activation curve with a large enough effect in the signal ratio in the repeat runs, not every such curve was filed as active; the % refers to the signal ratio)
# How it was run: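 Cell line: CellSensor HRE-bla ME-180; 2,000 cells/well; 0.5% dialyzed FBS; 5 h preincubation; DMSO compound pin transfer; 17 h, 37C, 5% CO2; CCF4-AM added; bla FRET signal scored for activation.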
# [3] = qHTS assay to identify small molecule agonists of H2AX - cell viability counter screen (AID 1224847; calls by dose curve; further: nearly all actives have a fitted effect of over 30% in size; further: potency means the concentration at half of the fitted maximal effect)
# How it was run: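 For this counter screen, overnight-attached CHO-K1 cells received test compounds (15 concentrations, 0.76% DMSO final); 3 hr later at 37C, CellTiter-Glo reagent was added and luminescence recorded after 30 min at room temperature.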
# [4] = qHTS RealTime-Glo MT Cell Viability Assay in HepG2 cells - 24 hour (AID 1224867); further: nearly all actives have a fitted effect of over 50% in size; further: potency means the concentration at half of the fitted maximal effect
# How it was run: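 HepG2 cells were seeded at 600 cells/well together with NanoLuc luciferase and a cell-permeant prosubstrate, preincubated 5 h at 37 C/5% CO2, then pin-dosed with compounds in DMSO. Nonlytic luminescence from viable cells was read at each time point.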
# [5] = qHTS RealTime-Glo MT Cell Viability Assay in HEK293 cells - 32 hour (AID 1224868); further: nearly all actives have a fitted effect of over 50% in size; further: potency means the concentration at half of the fitted maximal effect
# How it was run: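 HEK293 cells were seeded at 600 cells/well together with NanoLuc luciferase and cell-permeant prosubstrate, preincubated 5 h at 37 C/5% CO2, then given compound in DMSO by pintool. Luminescence from viable-cell prosubstrate reduction was read repeatedly over 40 h.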
# [6] = A CellTox Green Cytotoxicity Assay to monitor cytotoxicity in HEK293 cells - 0 hour (AID 1224869); further: nearly all actives have a fitted effect of over 50% in size; further: potency means the concentration at half of the fitted maximal effect
# How it was run: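 Nonlytic real-time cytotoxicity: HEK293 + CellTox Green reagent plated, 5 h preincubation, pintool compound addition (23 nL in DMSO), 37 C for 40 h, fluorescence measured at successive time points.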
# [7] = qHTS RealTime-Glo MT Cell Viability Assay in HepG2 cells - 40 hour (AID 1224870); further: nearly all actives have a fitted effect of over 50% in size; further: potency means the concentration at half of the fitted maximal effect
# How it was run: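 Real-time viability: cells seeded at 600 per well together with NanoLuc and cell-permeant prosubstrate, compounds added after 5 h incubation. Luminescence tracked at 0, 8, 16, 24, 32 and 40 h of exposure.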
# [8] = qHTS assay to identify small molecule antagonists of the estrogen related receptor (ERR) signaling pathway from Tox21 library (AID 1224848); further: nearly all actives have a fitted effect of over 50% in size; further: potency means the concentration at half of the fitted maximal effect
# How it was run: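 Antagonist-mode screen of the Tox21 10K library in an NTP-provided ERR reporter cell line; 18 h compound exposure at 37 C, luminescence measured with ONE-Glo.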
# [9] = qHTS assay to identify small molecule agonists of the estrogen related receptor (ERR) signaling pathway from Tox21 library (AID 1224849; calls by dose curve; further: nearly all actives have a fitted effect of over 15% in size); conditions: ERR reporter cell line, ONE-Glo luciferase, 18 h
# How it was run: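 ERR cells, 6 h pre-incubation 37 C/5% CO2; cpd in DMSO pinned; 18 h 37 C; ONE-Glo added, 30 min RT; luminescence read. Agonist mode, qHTS.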
Structure (SMILES),Potency [1],outcome [2],Potency [3],Potency [4],Potency [5],Potency [6],Potency [7],Potency [8],"activity change, positive = activation ([9]; at 42.5 µM (top of the series))","activity change, positive = activation ([9]; at 92.4 µM (top of the series))"
Cc1ccc2c(C)cccc2c1,inactive,inactive,inactive,inactive,inactive,inactive,inactive,–,–,–
O=C(O)C(F)(F)C(F)(F)C(F)(F)C(F)(F)C(F)(F)F,inactive,inactive,inactive,inactive,inactive,inactive,inactive,–,–,–
CCc1cnc(C2=NC(C)(C(C)C)C(=O)N2)c(C(=O)O)c1 (configuration not stated),inactive,inactive,inactive,inactive,inactive,inactive,inactive,–,–,–
CC(C)(C)NCC(O)c1cc(Cl)c(N)c(C(F)(F)F)c1 (configuration not stated),inactive,inactive,inactive,inactive,inactive,inactive,inactive,inactive,–,–
c1ccc2sc(SNC3CCCCC3)nc2c1,inactive,inactive,inactive,inactive,inactive,inactive,inactive,–,–,–
CCCC[N+]1(C)[C@@H]2CC(OC(=O)[C@H](CO)c3ccccc3)C[C@H]1[C@@H]1O[C@@H]12 (some centres not stated),–,–,inactive,inactive,inactive,inactive,inactive,–,–,–
CCCN(CCC)c1c([N+](=O)[O-])cc(C(C)C)cc1[N+](=O)[O-],inactive,inactive,inactive,inactive,inactive,inactive,inactive,–,–,–
CCOc1cccc(C2(N3CCN(c4ccccc4)CC3)CCC(C)CC2)c1 (configuration not stated),inactive,inactive,inactive,inactive,inactive,inactive,inactive,–,–,–
O=C1NC(=O)C(=O)C(=O)N1,inactive,inactive,inactive,inactive,inactive,inactive,inactive,–,–,–
CCOC(C(=O)OCCN(C)C)(c1ccccc1)c1ccccc1,–,inactive,inactive,inactive,inactive,inactive,inactive,inactive,-1.78%,–
COC1CC(=C(c2cccs2)c2cccs2)C[N+](C)(C)C1 (configuration not stated),inactive,inactive,inactive,inactive,inactive,inactive,inactive,–,–,–
C=CCN1C[C@H](C)N([C@H](c2ccc(C(=O)N(CC)CC)cc2)c2cccc(OC)c2)C[C@H]1C,inactive,–,–,inactive,19 µM (active),inactive,inactive,–,–,–
Cc1ccccc1,–,inactive,inactive,inactive,inactive,inactive,inactive,–,–,–
CCOP(=O)(SC(C)CC)N1CCSC1=O (configuration not stated),–,inactive,inactive,inactive,inactive,inactive,inactive,–,–,–
CCCCCCCCn1sccc1=O,–,–,50.6 µM (active) and 26.5 µM (active),43.7 µM (active) and 16.2 µM (active),11 µM (active) and 12.9 µM (active),inactive,43.7 µM (active) and 14.5 µM (active),17.3 µM (active) and 9.05 µM (active),–,–
CCC1CCC(=O)O1 (configuration not stated),inactive,inactive,inactive,inactive,inactive,inactive,inactive,–,–,–
COC(=O)Cc1ccccc1,inactive,inactive,inactive,inactive,inactive,inactive,inactive,–,–,–
CCCCCCCCP(=O)(O)O,inactive,inactive,inactive,inactive,inactive,inactive,inactive,–,–,–
Cc1nc(N(C)C)nc(OC(=O)N(C)C)c1C,–,inactive,inactive,inactive,inactive,inactive,inactive,–,–,–
O=C=NC1CCCCC1,inactive,inactive,inactive,inactive,inactive,inactive,inactive,inactive,–,–

Structure (SMILES),Potency [1],outcome [2],Potency [3],Potency [4],Potency [5],Potency [6],Potency [7],Potency [8],"activity change, positive = activation ([9]; at 42.5 µM (top of the series))","activity change, positive = activation ([9]; at 92.4 µM (top of the series))"
C[N+](C)(C)CCOC(=O)C(O)(c1ccccc1)c1ccccc1,–,inactive,inactive,inactive,inactive,inactive,23.9 µM (active),–,–,–
C=CC(C)(CCC=C(C)C)OC(=O)c1ccccc1N (configuration not stated),inactive,inactive,inactive,inactive,inactive,inactive,inactive,–,–,–
C=CC(=O)NC(C)(C)CC(C)=O,inactive,inactive,inactive,inactive,inactive,inactive,inactive,–,–,–
CC(C)CCCCCCCOC(=O)c1ccccc1C(=O)OCCCCCCCC(C)C,–,inactive,inactive,inactive,inactive,inactive,inactive,inactive,–,0.464%
O=C(Cc1ccccc1)c1ccccc1,inactive,inactive,inactive,inactive,inactive,inactive,inactive,–,–,–
COc1ccc2c(c1OC)C(=O)O[C@H]2[C@@H]1c2cc3c(cc2CCN1C)OCO3,inactive,–,inactive,inactive,inactive,inactive,inactive,–,–,–
CN(C)c1ccc(N=O)cc1,–,–,–,55.1 µM (active) and 38.9 µM (active),15.5 µM (active) and 21.9 µM (active),inactive,34.7 µM (active),inactive,–,–
C[N+](C)(C)CC1CO1 (configuration not stated),–,inactive,inactive,inactive,inactive,inactive,inactive,–,–,–
CCc1ccccc1N,–,inactive,inactive,inactive,–,inactive,inactive,–,–,–
CC(C)(C#N)C(C)(C)C#N,inactive,inactive,inactive,inactive,inactive,inactive,inactive,inactive,–,–
CCCCC(CC)COC(=O)c1c(Br)c(Br)c(Br)c(Br)c1C(=O)OCC(CC)CCCC (configuration not stated),inactive,inactive,inactive,inactive,inactive,inactive,inactive,–,–,–
CCOC(=O)c1cn2nc(OP(=S)(OCC)OCC)cc2nc1C,inactive,–,–,inactive,13.8 µM (active),inactive,inactive,34.4 µM (active),–,-40.1%
C[C@H](N)[C@H](O)c1ccc(O)c(O)c1,–,–,inactive,inactive,inactive,16.9 µM (active),inactive,inactive,–,–
CC(C)[C@@H](C(=O)O[C@@H](C#N)c1cccc(Oc2ccccc2)c1)c1ccc(Cl)cc1,–,–,16.2 µM (active),inactive,–,inactive,inactive,–,–,–
CN[C@@H](C)[C@H](O)c1ccccc1,inactive,inactive,inactive,inactive,inactive,inactive,inactive,–,–,–
CC[N+]1(CCOC(=O)C(O)(c2ccccc2)c2ccccc2)CCCCC1,inactive,inactive,inactive,inactive,inactive,inactive,inactive,–,–,–
C=CCOCC1CO1 (configuration not stated),inactive,inactive,inactive,inactive,inactive,inactive,inactive,inactive,–,–
Cc1nnc(-c2ccccc2)c(=O)n1N,–,inactive,inactive,inactive,inactive,inactive,inactive,–,–,–
[Cl-].[Cl-].[Hg+2],1.26 µM (active) and 1.42 µM (active),–,17.8 µM (active) and 7.13 µM (active),48.8 µM (active) and 3.47 µM (active),–,inactive,3.89 µM (active),–,–,–
